# In PubChem BioAssay (NCI):
# Where “and” joins values, the source holds several entries; their conditions need not be identical. Equal entries are not always repeated. The panel holds about 83,000 compounds, 20% with a hit somewhere; the sample as a whole holds those more often.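 Growth was measured after 48 h exposure to one concentration of compound in 96-well plates. Values under 10 count as active.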 Calls of active or inactive are those of the source.
# Test system: MCF7 breast
# Experiment: NCI-60 one-dose screen, 48 h (100 = growth as untreated, 0 = no growth, -100 = all killed)
# Conditions: 10 µM unless noted
row,Compound,growth
1,CC1OC(OC2C(O[C@H]3CC[C@@]4(C)C(=CC[C@H]5[C@@H]6C[C@@H]7O[C@]8(CC[C@H](C)CN8)[C@@H](C)[C@@H]7[C@@]6(C)CC[C@@H]54)C3)OC(CO)C(O)C2OC2OC(CO)C(O)C(O)C2O)C(O)C(O)C1O (stereo partly drawn),91.3% [100 µM] (inactive) and -95.2% [100 µM] (active)
2,O=c1c2ncn(C3CCCCO3)c2n(-c2ccccc2)c(=S)n1-c1ccccc1 (stereo not drawn),43.5% [100 µM] (inactive) and 61.3% [100 µM] (inactive)
3,O=C(O)c1cnccc1-c1cc(=O)[nH]n1-c1ccccc1,29.1% [100 µM] (inactive) and 3.22% [100 µM] (active)
4,COc1cc2c(cc1O)Cc1c-2[n+](C)cc2cc(OC)c(OC)cc12,19.5% [100 µM] (inactive) and 0.687% [100 µM] (active)
5,CCCCCCCCCCCCCC1=C(O)C(=O)C(CC2=C(O)C(=O)C(CCCCCCCCCCCCC)=C(O)C2=O)=C(O)C1=O,2.9% [100 µM] (active) and -79.8% [100 µM] (active)
6,CN(C)CCNc1ccc(NCC[N+](C)(C)Cc2ccc([N+](=O)[O-])cc2)c2c1C(=O)c1ccccc1C2=O,6.38% [25 µM] (active) and -100% [25 µM] (active)
7,COc1ccc(C2=C(N)c3ccccc3C2=O)cc1,79.1% [100 µM] (inactive) and 72.9% [100 µM] (inactive)
8,COc1ccc(CC2c3cc(OC)c(OC)c(OC)c3CC[N+]2(C)C)cc1Oc1ccc(CC2c3cc4c(c(OC)c3CCN2C)OCO4)cc1 (stereo not drawn),69.2% [100 µM] (inactive) and 5.51% [100 µM] (active)
9,Cc1c2c(c(O)c3c(O)cccc13)C(=O)C1(O)C(O)=C(C(=O)NCNc3ccc(C(N)=O)cn3)C(=O)C(N(C)C)C1C2 (stereo not drawn),-81.9% [100 µM] (active) and -89.4% [100 µM] (active)
10,CC#CC#C/C=C1/C=CC2(CCCCO2)O1 (stereo not drawn),53.8% [100 µM] (inactive) and 0.753% [100 µM] (active)
11,O=C1NC(=S)NC1C(Cc1ccccc1)c1ccco1 (stereo not drawn),19% [100 µM] (inactive) and 3.76% [100 µM] (active)
12,CCOC(=O)CCCOc1cc(-c2ccccc2F)nc2cc3c(cc12)OCO3,14.3% [100 µM] (inactive) and -100% [100 µM] (active)
13,CC1=CCC2C3(C)CCC2(C(C)C)C1C3 (stereo not drawn) (tested in a mixture with another compound),-76.9% [100 µM] (active) and -91.7% [100 µM] (active)
14,C=C1C(=O)OC2/C=C(/C)C3(O)OC(C)(CC(OC(=O)C(C)C)C12)CC3OC(C)=O (stereo not drawn),-83.4% [100 µM] (active)
15,COC(=O)c1ccc(CCc2cc(O)c(Br)cc2O)cc1,-61.7% [100 µM] (active) and -71.7% [100 µM] (active)
16,Cc1sccc1C(=S)Nc1ccc(Cl)c(/C=N/OC(C)(C)C)c1,-73.5% [100 µM] (active) and -46.7% [100 µM] (active)
17,Cc1ccc(/C=N/Nc2ccc3ccccc3n2)s1,-79.9% [100 µM] (active) and -100% [100 µM] (active)
18,CCOC(=O)c1nc2cc(C(F)(F)F)ccc2nc1Nc1ccc(F)cc1,34% [100 µM] (inactive) and 3.76% [100 µM] (active)
19,O=c1cc(-c2ccc(O)cc2)oc2cc(O[C@@H]3O[C@H](CO)[C@@H](O)[C@H](O)[C@H]3O)cc(O)c12,38.3% [100 µM] (inactive) and 0.613% [100 µM] (active)
20,Oc1ccccc1-c1n[nH]c(-c2ccccc2O)n1,-10.7% [100 µM] (active) and -76.4% [100 µM] (active)
21,NC(=O)c1[nH]cnc1/N=N/SCC(N)C(=O)O (stereo not drawn),45.4% [100 µM] (inactive) and 15.8% [100 µM] (inactive)
22,COc1cc2c(cc1-c1coc3cc(OCC=C(C)C)ccc3c1=O)OCO2,-12% [100 µM] (active) and -54.2% [100 µM] (active)
23,C=C1C(=O)OC2/C=C(\CO)C(OC(C)=O)CC(O)/C(C)=C/C(OC(=O)C(C)CC)C12 (stereo not drawn),-87% [100 µM] (active) and -86.7% [100 µM] (active)
